Measured values as given in PubChem BioAssay AID485297 (National Center for Advancing Translational Sciences (NCATS), 2010).
In all, about 320,000 compounds went through this assay and about 9,100 (2.8%) were called active. Where a call stands in place of a potency, no number is given. Inconclusive results (about 3%) are left out. Calls follow the shape of the dose curve; as a rule, active = well fitted activation curve with a large enough effect; inconclusive = small, poorly fitted or top-dose-only effect; inactive = no such curve, though single readings can be large or run the other way. This excerpt belongs to a sample that is enriched for actives.

Assay: qHTS Assay for Rab9 Promoter Activators; also: nearly all actives have a fitted effect of over 60% in size
Settings: Huh7 Rab9 promoter-luciferase reporter, luminescence, 24 h; series mostly up to 9.22 µM
Method in brief: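 Luminescence read-out: Huh7 cells stably expressing Rab9-luciferase, treated 24 h with compound at 37 °C, then lysed with luciferase reagent for 10 min at ambient before reading.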
Potency is read from the fitted curve at half-maximal effect.

| SMILES | Potency | activation, negative = inhibition |
| --- | --- | --- |
| COc1cccc(-n2c(SCC(=O)NC3CCS(=O)(=O)C3)nc3ccccc3c2=O)c1 (stereo not given) | inactive | – |
| Cc1ccc(C)c(NC(=O)C(c2ccccc2)N2CCN(CC(=O)NC3CC3)CC2)c1 (stereo not given) | inactive | – |
| C=CCn1c(Oc2ccc(C(=O)OC)cc2)nc2c1c(=O)n(C)c(=O)n2C | inactive | – |
| COc1ccc(-c2nnc(SCC(=O)c3cccs3)o2)c(OC)c1 | 1120 nM (active) | – |
| COc1ccc(CNC(=O)CNC(=O)c2sc3ccccc3c2Cl)cc1OC | inactive | – |
| COC(=O)c1cn(CC(=O)NCc2cccs2)c2ccccc12 | 3550 nM (active) | – |
| COc1ccc(NC(=O)Cn2cc(C(=O)c3ccncc3)c(=O)c3cc(C)ccc32)cc1Cl | inactive | – |
| O=C(N/N=C/C=C/c1ccco1)c1cccs1 | 4470 nM (active) | – |
| CC(=O)c1sc(NC(=O)CCCOc2ccccc2C)nc1C | inactive | – |
| CC(C)Oc1ccc(S(=O)(=O)N2CCOCC2)cc1NC(=O)C1CCCC1 | inactive | – |
| O=C(NCC#CCSc1nnc(-c2cccc3ccccc23)o1)c1cccs1 | inactive | – |
| Cc1ccc(N/N=C2\COC(C)(C)CC2=O)cc1 | 3160 nM (active) | – |
| Cc1ccc(-c2csc(NC(=O)c3cccs3)n2)cc1 | 3550 nM (active) | – |
| Cc1cccc(NC(=O)CN2CCN(C(=O)C3CCN(C(=O)/C=C/c4ccccc4)CC3)CC2)c1C | inactive | – |
| CN(C1CCS(=O)(=O)C1)S(=O)(=O)c1ccc2ccccc2c1 (stereo not given) | inactive | – |
| c1ccc2cc(CCCc3cc4ccccc4cn3)ncc2c1 | inactive | – |
| CCOC(=O)C(C)N(c1ccccc1Cl)S(C)(=O)=O (stereo not given) | inactive | – |
| CCc1nc(SCC(=O)NNC(=O)c2ccc(C)cc2)c2ccccc2n1 | inactive | – |
| COc1ccc(/C=N\NC(=O)c2sc(N)nc2C)cc1OC | inactive | – |
| Cc1ccc(S(=O)(=O)N2CC(O)C[C@H]2C(=O)OCC(=O)Nc2ccc(N3CCOCC3)cc2)cc1C (stereo not given in full) | inactive | – |
| O=C(Nc1nnc(-c2ccc(F)cc2)s1)c1c(F)cccc1Cl | inactive | – |
| c1ccc2sc(NN=C3CCCC3)nc2c1 | 631 nM (active) | – |

| SMILES | Potency | activation, negative = inhibition |
| --- | --- | --- |
| COC(=O)c1ccc(NC(=O)CSc2nncn2-c2cccnc2)cc1 | inactive | – |
| O=C(NCC1CCC(C(=O)O)CC1)OCc1ccccc1 (stereo not given) | inactive | – |
| CCN(CC)S(=O)(=O)c1ccc(OC)c(NC(=O)CCc2c(C)noc2C)c1 | inactive | – |
| CCN(CC)CCN1C(=O)C(=O)/C(=C(/O)c2ccc(OC)c(OC)c2)C1c1ccccn1 (stereo not given) | inactive | – |
| O=C(NCC(=O)N1CCN(c2ccccc2F)CC1)c1cccs1 | inactive | – |
| Cc1ccc(NC(=O)Nc2ccc3oc(C)nc3c2)cc1 | 1580 nM (active) | – |
| Cc1ncc(CO)c(/C=N/NC(=O)c2cccc(S(=O)(=O)N3CCCC3)c2)c1O | inactive | – |
| COc1ccccc1CC(=O)Nc1ccc(F)cc1F | inactive | – |
| O=C(OCc1ccc([N+](=O)[O-])cc1)c1ccccn1 | inactive | – |
| Cc1nnc(NC(=O)c2ccc3nccnc3c2)s1 | inactive | – |
| COc1ccc(C)cc1NC(=O)CN1c2cccc3cccc(c23)S1(=O)=O | inactive | – |
| NC(=O)Cc1ccc2sc(-c3ccccc3)nc2c1 | 3550 nM (active) | – |
| COc1ccccc1C(=O)NCCC(=O)N(C)Cc1cccnc1 | inactive | – |
| Cc1cccn2c(=O)nc(SCC(=O)NCc3ccccc3Cl)nc12 | inactive | – |
| COc1ccc(C(=O)OCC(=O)c2cc(C)n(CC3CCCO3)c2C)cc1[N+](=O)[O-] (stereo not given) | inactive | – |
| NC(=O)NC(CC(=O)NNC(=O)c1ccccn1)c1ccc(Cl)cc1 (stereo not given) | inactive | – |
| CNS(=O)(=O)c1ccc(NC(=O)Nc2ccc3c(c2)OCO3)cc1 | 3550 nM (active) | – |
| COc1ccc2sc(-c3ccc(N(C)C)cc3)c(C#CCO)c2c1 | inactive | – |
| CCOc1ncccc1C(=O)OCC(=O)c1c[nH]c2ccccc12 | inactive | – |
| COc1ccc2nc(C)cc(Nc3cccc(C(=O)O)c3)c2c1 | inactive | – |
| COc1ccc(/C=C2\SC(=O)N(CCC(=O)NCCCn3ccnc3)C2=O)cc1 | inactive | – |
| CCCCCN(C(=O)CCC(=O)OCC(=O)NCc1ccc(OC)cc1)c1c(N)n(CCCC)c(=O)[nH]c1=O | inactive | – |

| SMILES | Potency | activation, negative = inhibition |
| --- | --- | --- |
| CC1=NN(C(N)=S)C(=O)C1N=Nc1cc(Cl)ccc1Cl (stereo not given) | inactive | – |
| Cc1cc(NC(=O)CSc2nc(C(C)C)nc3sc4c(c23)CCC(C)C4)no1 (stereo not given) | inactive | – |
| CCN(CC)CCCNC(=O)COc1ccc2oc3c(c2c1)CCCC3 | – | 1.01% [at 1.84 µM] (inactive) |
| NC(=O)c1sc2nc3c(c(-c4ccccc4)c2c1N)CCC3 | inactive | – |
| Cc1cnc(NC(=O)c2ccc(Cl)nc2)s1 | 2820 nM (active) | – |
| O=C(NCc1cccnc1)c1nc(-c2cccs2)no1 | inactive | – |
| O=C(NCc1cccc(Cl)c1)C1=CC=CN2CCS(=O)(=O)N=C12 | inactive | – |
| COC(=O)c1cc2c(N)c(C(=O)c3ccc(Cl)cc3)sc2nc1C(OC)OC | inactive | – |
| COc1ccc(C(=O)NCCSc2ccccc2C)cc1 | 794 nM (active) | – |
| COc1ccc(Cl)cc1NC(=O)CN(C)CC(=O)Nc1ccc2c(c1)OCO2 | inactive | – |
| O=C(CCc1ccccc1Cl)Nc1ccc(S(=O)(=O)Nc2nccs2)cc1 | inactive | – |
| O=C(O)c1cc(S(=O)(=O)Nc2ccc3cn[nH]c3c2)ccc1Br | inactive | – |
| O=C(NCC1CCCO1)c1cc2c(s1)CCCC2 (stereo not given) | 2510 nM (active) | – |
| CSc1nc2ccc(NC(=O)c3c(F)cccc3F)cc2s1 | 3550 nM (active) | – |
| COCCN(C(=O)CC1CCCCC1)c1c(N)n(CC(C)C)c(=O)[nH]c1=O | inactive | – |
| Cc1[nH]c2ccccc2c1SCC(=O)Nc1nccs1 | 4470 nM (active) | – |
| N=c1c2c(-c3ccccc3)c(-c3ccccc3)n(Cc3ccccc3)c2ncn1CCCO | inactive | – |
| COc1ccc(/C=N/Nc2nc3ccccc3o2)cc1OC | 1000 nM (active) | – |
| O=C(O[C@@H]1[C@H](Cc2ccccc2)NS(=O)(=O)[C@H]2C[C@@H]3C=C[C@]12O3)c1ccccc1Br | inactive | – |
| O=C(NC1CCCC1)c1ccc(Br)s1 | inactive | – |
| CCN(CC)c1ccc(/C=N/NC(=O)CNC(=O)c2cccs2)cc1 | inactive | – |
